In ChEMBL document CHEMBL3988442, “University of Dundee, Small-Polar-MMV Screening Library” (2021):
For some of these results: Potency and affinity values are given separately.

Columns and labels:
Parameters in all cases: scale not given: direction of the effect not stated beside the values
[1] = biological target: Protein translocase subunit SecA (Escherichia coli (strain K12)) (UniProt P10408); assay: Assay to Identify E. coli SecA ATPase Inhibitors; type: functional; conditions: 30 µM
[2] = biological target: T1, Ubiquitin-activating enzyme e1, putative (Leishmania donovani (strain BPK282A1)) (UniProt E9BSI1); assay: Leishmania donovani Ubiquitin Activating Enzyme (LdE1); type: functional; conditions: 30 µM
T1 sequence (whole entry): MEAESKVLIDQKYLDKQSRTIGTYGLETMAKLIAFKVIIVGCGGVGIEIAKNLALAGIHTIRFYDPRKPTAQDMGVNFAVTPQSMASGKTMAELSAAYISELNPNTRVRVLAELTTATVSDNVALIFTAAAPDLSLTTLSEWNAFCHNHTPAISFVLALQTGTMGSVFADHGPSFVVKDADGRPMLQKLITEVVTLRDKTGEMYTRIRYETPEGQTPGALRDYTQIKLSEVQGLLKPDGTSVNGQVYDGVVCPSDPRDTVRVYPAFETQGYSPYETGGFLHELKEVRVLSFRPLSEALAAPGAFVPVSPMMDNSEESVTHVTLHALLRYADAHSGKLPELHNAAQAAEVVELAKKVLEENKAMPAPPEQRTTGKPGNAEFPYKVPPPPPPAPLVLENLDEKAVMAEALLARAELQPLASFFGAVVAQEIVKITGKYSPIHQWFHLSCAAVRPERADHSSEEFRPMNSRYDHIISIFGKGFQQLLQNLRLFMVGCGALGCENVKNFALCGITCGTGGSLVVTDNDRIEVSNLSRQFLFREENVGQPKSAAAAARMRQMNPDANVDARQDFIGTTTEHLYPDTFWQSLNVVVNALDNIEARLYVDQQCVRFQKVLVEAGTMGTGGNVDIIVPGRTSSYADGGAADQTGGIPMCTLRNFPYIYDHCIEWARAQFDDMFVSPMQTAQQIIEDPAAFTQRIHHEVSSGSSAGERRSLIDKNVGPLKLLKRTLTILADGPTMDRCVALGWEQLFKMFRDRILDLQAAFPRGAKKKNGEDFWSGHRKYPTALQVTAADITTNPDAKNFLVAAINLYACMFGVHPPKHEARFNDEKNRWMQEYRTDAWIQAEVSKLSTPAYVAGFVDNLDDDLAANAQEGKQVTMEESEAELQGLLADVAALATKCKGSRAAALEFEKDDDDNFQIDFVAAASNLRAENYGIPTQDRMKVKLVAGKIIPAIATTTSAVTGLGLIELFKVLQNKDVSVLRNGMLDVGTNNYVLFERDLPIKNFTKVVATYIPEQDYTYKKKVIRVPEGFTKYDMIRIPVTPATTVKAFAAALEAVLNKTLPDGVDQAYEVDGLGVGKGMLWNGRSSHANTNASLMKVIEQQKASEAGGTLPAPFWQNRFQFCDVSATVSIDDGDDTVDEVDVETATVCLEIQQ

[3] = biological target: AMP-activated protein kinase, AMPK (Homo sapiens) (UniProt P54646+O43741+P54619+Q9UGJ0+Q9Y478+Q13131+Q9UGI9); assay: AMP-dependent Kinase enzyme assay. An in vitro enzyme assay that detects ADP turnover that is directly proportional to AMPK activity. This uses naive AMPK that is activated during the assay with MK-8722; type: functional; conditions: 30 µM
[4] = biological target: Sialic acid-binding Ig-like lectin 9 (Homo sapiens) (UniProt Q9Y336); assay: Hs-Siglec9 ALPHAscreen SOP 20170721; conditions: 10 µM
Sialic acid-binding Ig-like lectin 9 (Homo sapiens), sequence (Q9Y336 whole entry): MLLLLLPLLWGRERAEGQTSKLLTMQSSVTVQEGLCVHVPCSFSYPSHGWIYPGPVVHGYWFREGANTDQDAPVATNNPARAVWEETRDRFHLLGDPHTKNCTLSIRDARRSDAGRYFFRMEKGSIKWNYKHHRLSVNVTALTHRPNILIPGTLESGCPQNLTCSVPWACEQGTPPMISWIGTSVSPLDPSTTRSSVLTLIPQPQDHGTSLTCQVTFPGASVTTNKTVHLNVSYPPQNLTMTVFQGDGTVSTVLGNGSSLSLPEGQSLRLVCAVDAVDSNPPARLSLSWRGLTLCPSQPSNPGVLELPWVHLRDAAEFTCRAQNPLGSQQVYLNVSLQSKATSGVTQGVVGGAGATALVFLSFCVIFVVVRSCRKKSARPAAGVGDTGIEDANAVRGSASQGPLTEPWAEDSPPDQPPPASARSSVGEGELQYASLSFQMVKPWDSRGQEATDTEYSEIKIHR

[5] = tested on: Trypanosoma cruzi; assay: Trypanosoma cruzi phosphomannomutase and mannose-1-phosphate guanylyltransferase assay; type: functional; conditions: 10 µM
[6] = biological target: T2, Arginase-2, mitochondrial (Homo sapiens) (UniProt P78540); assay: in vitro enzyme assay to detect the production of urea directly proportional to the activity of Arginase II; type: functional; conditions: 33.3 µM; note: in the data most compounds retested in dose-response had high values
T2 sequence (whole entry): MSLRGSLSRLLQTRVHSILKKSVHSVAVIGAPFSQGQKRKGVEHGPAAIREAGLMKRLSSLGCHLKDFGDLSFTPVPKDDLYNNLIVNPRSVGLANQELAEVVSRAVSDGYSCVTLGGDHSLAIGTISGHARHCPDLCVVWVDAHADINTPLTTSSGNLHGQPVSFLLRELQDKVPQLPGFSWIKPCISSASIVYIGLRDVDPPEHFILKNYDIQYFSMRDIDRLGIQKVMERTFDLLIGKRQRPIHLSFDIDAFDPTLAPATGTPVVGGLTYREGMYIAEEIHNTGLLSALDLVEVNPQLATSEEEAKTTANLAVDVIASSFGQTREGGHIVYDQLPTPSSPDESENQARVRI

[7] = biological target: T3, Proteasome subunit beta (Trypanosoma cruzi) (UniProt O96673); assay: Trypanosoma cruzi proteasome chymotrypsin-like activity (TcProtChymo) assay.; note: in the data most compounds retested in dose-response had high values; type: functional; conditions: 9.37 µM
T3 sequence (whole entry): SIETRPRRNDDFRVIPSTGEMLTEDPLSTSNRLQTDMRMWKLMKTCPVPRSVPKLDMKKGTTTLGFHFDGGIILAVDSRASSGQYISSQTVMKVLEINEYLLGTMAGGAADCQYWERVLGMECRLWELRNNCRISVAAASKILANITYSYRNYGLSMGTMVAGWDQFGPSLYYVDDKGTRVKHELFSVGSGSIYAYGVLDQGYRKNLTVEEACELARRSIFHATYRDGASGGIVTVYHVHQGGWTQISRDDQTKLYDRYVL

[8] = organism: Homo sapiens; assay: To identify inhibition of the IFN signalling (Jak-Stat) pathway via expression of an eGFP reporter gene under the control of an IFN-stimulated response element (ISRE) containing MxA promoter.; type: functional; conditions: 30 µM
[9] = biological target: T4, Tyrosyl-tRNA synthetase, putative (Trypanosoma cruzi (strain CL Brener)) (UniProt Q4DSP6); assay: Trypanosoma cruzi tyrosyl tRNA synthetase (TcYRS) _High Tyrosine SOP; type: functional; conditions: 30 µM; note: in the data most compounds retested in dose-response had high values
T4 sequence (whole entry): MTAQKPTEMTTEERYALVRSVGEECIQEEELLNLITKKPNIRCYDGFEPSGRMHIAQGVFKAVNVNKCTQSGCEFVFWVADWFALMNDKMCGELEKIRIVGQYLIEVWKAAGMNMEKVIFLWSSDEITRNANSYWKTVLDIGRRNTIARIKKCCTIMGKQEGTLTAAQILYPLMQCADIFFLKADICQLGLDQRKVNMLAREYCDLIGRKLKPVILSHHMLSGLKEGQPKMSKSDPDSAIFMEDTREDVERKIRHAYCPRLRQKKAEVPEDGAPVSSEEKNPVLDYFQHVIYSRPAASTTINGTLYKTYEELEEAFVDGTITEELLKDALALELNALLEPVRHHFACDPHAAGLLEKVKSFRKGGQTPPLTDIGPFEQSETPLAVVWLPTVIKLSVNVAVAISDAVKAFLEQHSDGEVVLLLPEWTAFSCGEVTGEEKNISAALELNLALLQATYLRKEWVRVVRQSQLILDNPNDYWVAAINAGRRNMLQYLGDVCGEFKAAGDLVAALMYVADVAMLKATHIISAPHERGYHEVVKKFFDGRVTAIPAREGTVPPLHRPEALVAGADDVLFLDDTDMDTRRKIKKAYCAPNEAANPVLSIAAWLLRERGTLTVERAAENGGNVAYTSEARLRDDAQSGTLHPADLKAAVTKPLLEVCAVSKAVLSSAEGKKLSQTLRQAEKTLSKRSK

[10] = biological target: T4, Tyrosyl-tRNA synthetase, putative (Trypanosoma cruzi (strain CL Brener)); assay: Trypanosoma cruzi tyrosyl tRNA synthetase (TcYRS) SOP; type: functional; conditions: 30 µM
[11] = biological target: Chromo domain-containing protein 1 (Saccharomyces cerevisiae (strain ATCC 204508 / S288c) (Baker's yeast)) (UniProt P32657); assay: ScCHD-1 Enzyme Inhibition Assay; type: functional; conditions: 30 µM; note: in the data most compounds retested in dose-response had high values
Chromo domain-containing protein 1 (Saccharomyces cerevisiae (strain ATCC 204508 / S288c) (Baker's yeast)), sequence (P32657 whole entry, the tested form may be a part): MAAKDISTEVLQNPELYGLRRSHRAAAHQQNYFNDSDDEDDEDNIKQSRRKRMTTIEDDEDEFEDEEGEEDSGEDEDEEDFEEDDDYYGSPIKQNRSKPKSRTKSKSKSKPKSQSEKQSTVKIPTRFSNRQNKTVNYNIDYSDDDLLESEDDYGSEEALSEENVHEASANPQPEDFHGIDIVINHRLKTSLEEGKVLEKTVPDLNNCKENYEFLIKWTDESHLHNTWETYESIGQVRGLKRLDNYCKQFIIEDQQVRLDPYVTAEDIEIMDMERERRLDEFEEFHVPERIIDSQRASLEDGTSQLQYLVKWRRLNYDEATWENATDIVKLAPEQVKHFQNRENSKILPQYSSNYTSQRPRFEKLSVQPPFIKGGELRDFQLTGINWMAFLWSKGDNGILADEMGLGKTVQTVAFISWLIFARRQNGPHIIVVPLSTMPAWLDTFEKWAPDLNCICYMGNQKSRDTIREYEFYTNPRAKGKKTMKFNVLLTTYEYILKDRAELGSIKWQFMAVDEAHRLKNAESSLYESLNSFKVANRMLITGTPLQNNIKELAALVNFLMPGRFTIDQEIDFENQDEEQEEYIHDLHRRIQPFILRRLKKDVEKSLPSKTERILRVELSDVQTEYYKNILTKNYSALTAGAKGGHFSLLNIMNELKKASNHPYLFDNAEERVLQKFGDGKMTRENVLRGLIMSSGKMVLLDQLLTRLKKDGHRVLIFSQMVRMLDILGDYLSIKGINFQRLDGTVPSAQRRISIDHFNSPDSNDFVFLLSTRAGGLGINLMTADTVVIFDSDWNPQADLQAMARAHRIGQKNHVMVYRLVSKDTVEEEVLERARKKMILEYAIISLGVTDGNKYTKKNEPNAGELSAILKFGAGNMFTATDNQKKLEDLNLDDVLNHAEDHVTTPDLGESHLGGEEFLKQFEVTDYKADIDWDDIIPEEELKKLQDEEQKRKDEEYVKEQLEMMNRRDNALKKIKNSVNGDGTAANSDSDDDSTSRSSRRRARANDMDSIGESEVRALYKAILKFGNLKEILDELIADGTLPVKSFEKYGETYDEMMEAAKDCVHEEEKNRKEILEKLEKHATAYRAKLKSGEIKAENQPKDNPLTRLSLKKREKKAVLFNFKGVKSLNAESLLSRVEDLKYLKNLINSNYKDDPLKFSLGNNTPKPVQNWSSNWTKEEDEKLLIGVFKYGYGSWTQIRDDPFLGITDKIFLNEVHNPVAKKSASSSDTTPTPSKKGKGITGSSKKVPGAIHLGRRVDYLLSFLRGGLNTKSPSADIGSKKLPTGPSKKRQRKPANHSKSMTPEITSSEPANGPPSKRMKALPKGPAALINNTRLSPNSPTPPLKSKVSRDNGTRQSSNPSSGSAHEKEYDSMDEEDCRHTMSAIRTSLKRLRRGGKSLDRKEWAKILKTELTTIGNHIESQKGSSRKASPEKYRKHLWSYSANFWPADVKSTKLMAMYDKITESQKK

Protein translocase subunit SecA (Escherichia coli (strain K12)), sequence (P10408 whole entry): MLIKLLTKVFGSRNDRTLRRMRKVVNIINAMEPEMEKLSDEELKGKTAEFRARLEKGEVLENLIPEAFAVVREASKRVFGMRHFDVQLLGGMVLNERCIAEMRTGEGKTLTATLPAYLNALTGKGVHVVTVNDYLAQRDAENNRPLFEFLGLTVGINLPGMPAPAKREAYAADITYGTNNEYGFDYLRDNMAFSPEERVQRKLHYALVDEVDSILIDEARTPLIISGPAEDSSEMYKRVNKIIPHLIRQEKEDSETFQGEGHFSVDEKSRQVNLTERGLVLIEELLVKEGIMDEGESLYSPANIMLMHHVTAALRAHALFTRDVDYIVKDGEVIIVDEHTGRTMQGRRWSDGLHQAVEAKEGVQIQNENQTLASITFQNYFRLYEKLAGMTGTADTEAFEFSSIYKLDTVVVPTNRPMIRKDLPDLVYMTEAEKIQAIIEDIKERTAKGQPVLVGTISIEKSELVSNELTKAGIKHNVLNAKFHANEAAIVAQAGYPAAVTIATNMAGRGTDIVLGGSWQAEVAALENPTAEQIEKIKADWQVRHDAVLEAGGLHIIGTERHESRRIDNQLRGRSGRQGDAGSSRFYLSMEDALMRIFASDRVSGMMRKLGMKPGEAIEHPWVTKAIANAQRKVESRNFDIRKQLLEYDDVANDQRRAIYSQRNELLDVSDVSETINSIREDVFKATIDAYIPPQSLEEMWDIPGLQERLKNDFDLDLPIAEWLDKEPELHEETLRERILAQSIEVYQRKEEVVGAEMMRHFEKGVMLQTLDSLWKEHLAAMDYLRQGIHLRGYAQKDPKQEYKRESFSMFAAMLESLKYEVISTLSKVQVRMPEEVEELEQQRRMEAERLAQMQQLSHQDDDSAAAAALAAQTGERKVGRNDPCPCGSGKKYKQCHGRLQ

Compound	Percent Effect [1] [%]	Percent Effect [2] [%]	Percent Effect [3] [%]	Percent Effect [4] [%]	Percent Effect [5] [%]	Percent Effect [6] [%]	Percent Effect [7] [%]	Percent Effect [8] [%]	Percent Effect [9] [%]	Percent Effect [10] [%]	Percent Effect [11] [%]
CC(=O)NCC(=O)N1CCN(CC2CC2)c2ncccc2C1	-4.55	8	8.23	6.27	-0.394	-0.233	11	0.904	9.57	16.7	-2.61
Cc1nc(N(C)C)nc2c1COCC21CCN(C(=O)NC(C)C)C1 (stereo not given)	-5.29	0	-0.0672	2.32	2.15	-2.08	4.82	-1.11	0.99	18.3	-4.61
Cc1n[nH]c(C2CN(C(=O)Cn3ccccc3=O)CCO2)n1 (stereo not given)	-8.02	1.27	4.25	2.29	-1.13	2.37	6.35	1.57	0	2.53	-9.48
O=C1CC(c2ccc(C(=O)O)cc2)c2ncn(-c3cccc(F)c3)c2N1 (stereo not given)	-3.41	9.33	-61.2	-4.05	-4.13	7.57	13.3	-9.89	10.6	15.4	-7.23
CCn1nc(C)c2nnn(CC(=O)Nc3c(C)cccc3C)c(=O)c21	-7.15	17.3	-10.2	-3.51	5.5	-2.99	5.73	4.38	6.35	12.8	-16.1
Cc1noc(C2CCCN(C(=O)c3ccc(Br)cc3F)C2)n1 (stereo not given)	-5.32	10.4	2.06	2.58	6.95	2.74	6.87	-5.04	1.91	18.8	-19.5
Cn1ccc(C(=O)N2CCN(CCc3ccccc3)CC2)cc1=O	-5.05	11.4	1.25	-2.05	-1.74	3.23	13	6.37	12.5	17.7	-7.93
CNCC(=O)N1CCC(c2ccnc(Nc3ccc(C)cn3)n2)C1 (stereo not given)	-7.25	17.6	1.51	1.04	2.37	-4.87	17.9	-13.7	8.6	19.5	-16.1
Cc1cccc(CS(=O)(=O)NCC(O)Cc2ccccc2)c1 (stereo not given)	-3.31	5.48	-2.41	8.56	3.33	10.4	11.2	7.9	5.38	12.5	-5.28
O=C(NC(Cc1ccsc1)c1nccs1)C1CCOCC1 (stereo not given)	-2.92	9.46	12.2	0.886	-4.74	-0.232	3.12	10.9	1.07	9.09	7.79
CC(C)c1nc(C2CCCN(C(=O)c3ccc4nccn4c3)C2)no1 (stereo not given)	-2.08	10.4	2.88	12.4	-1.47	1.47	3.15	-11.3	1.91	7.06	-11.9
CSc1cccc(CNC(=O)C2CC(=O)N(CCN(C)C)C2)c1 (stereo not given)	0.794	5.33	-10.1	4.4	-2.82	1.56	15.7	9.77	4.92	13.6	-3.47
CC(=O)N1CCC(Cc2cnc(-c3c(C)nn(C)c3C)cn2)C1 (stereo not given)	-3.33	0	8.59	5.11	5.71	-8.62	2.2	-21.9	4.25	6.41	-1.12
COC(=O)c1sccc1S(=O)(=O)N1CCC(Oc2cccnn2)CC1	-0.0971	-5.48	16.5	-5.94	-3.33	1.36	9.58	9.58	-6.45	0	-3.65
COCCN1CC[C@@H]2O[C@@H](COCC(=O)N3CCCC3)CC[C@@H]21	-3.65	5.48	-6.36	2.85	7.94	-3.99	3.85	-31.2	7.29	13.6	-5.05
O=C(c1ccc[nH]1)N1C[C@H](OCc2cccnc2)[C@H]2COC[C@H]21	-4.86	0	2.4	-3.13	1.17	-1.25	12.3	-27.9	8.91	-3.66	-5.43
COCc1cncc2c1CCN(C(=O)c1ccc(C)o1)C2	-3.33	10.7	1.34	-0.678	-4.63	-60	6.33	-0.987	4.17	5	-6.41
CNC(=O)c1cccc(C2CNCCN2C(C)=O)c1 (stereo not given)	0.479	14.9	9.34	-6.16	-4.15	-0.232	10.6	19.3	2.15	3.9	-8.27
Cc1cc(CN(C)C(=O)NC2CCCN(c3ncccn3)C2)no1 (stereo not given)	-1.33	5.26	1.46	4.34	3.01	-1.92	2.34	-2.99	9.31	21.9	-10.3
CN1CCN(C(=O)c2ccc(=O)n(C)c2)Cc2ccccc21	-3.95	-16.2	-7.07	15.3	3.62	-4.25	0.539	5.67	3.96	18.3	-2.09
